TIM10 inh: inhibits growth of TIM10 yeast strain | S. cerevisiae TIM10 strain growth, BacTiter-Glo luminescence, 24 h | inhibition, % at 10 µM | 330,000 tested, 1.4% active | AID 463195;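 active = inhibition of 40% or more at the single tested concentration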;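 note: wild-type TIM10 isogenic control strain grown at permissive 25 °C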
tim10-1 inh: inhibits growth of tim10-1 mutant yeast; S. cerevisiae tim10-1 ts strain growth, BacTiter-Glo, 24 h; inhibition, % at 20 µM; 330,000 tested, 2.2% active; AID 463190;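 active = inhibition of at least 40%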;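 note: mutant grown at 25 °C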
Mdm2-MdmX inh: human Mdm2/MdmX binding inhibition; O15151+Q00987; SaOS-2 split-luciferase Mdm2/MdmX complementation, luminescence; inhibition, % at 8 µM; 330,000 tested, 3% active;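 active = inhibition of at least 50% at 8 µM in the primary screen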
Target sequence (O15151 whole entry, looked up): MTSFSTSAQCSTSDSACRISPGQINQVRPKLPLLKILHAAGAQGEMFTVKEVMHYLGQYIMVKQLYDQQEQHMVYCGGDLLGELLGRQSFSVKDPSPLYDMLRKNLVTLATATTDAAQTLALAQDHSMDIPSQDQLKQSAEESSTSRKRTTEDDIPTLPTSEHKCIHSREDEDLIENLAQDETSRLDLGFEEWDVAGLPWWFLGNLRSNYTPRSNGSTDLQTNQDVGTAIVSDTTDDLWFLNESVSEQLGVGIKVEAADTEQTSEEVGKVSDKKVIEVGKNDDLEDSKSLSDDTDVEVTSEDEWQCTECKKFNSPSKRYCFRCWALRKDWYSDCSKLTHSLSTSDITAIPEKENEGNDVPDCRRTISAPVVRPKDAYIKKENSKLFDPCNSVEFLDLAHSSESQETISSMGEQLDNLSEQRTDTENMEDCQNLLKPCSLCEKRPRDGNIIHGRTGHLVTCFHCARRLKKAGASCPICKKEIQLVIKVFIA
Target sequence (Q00987 whole entry, looked up): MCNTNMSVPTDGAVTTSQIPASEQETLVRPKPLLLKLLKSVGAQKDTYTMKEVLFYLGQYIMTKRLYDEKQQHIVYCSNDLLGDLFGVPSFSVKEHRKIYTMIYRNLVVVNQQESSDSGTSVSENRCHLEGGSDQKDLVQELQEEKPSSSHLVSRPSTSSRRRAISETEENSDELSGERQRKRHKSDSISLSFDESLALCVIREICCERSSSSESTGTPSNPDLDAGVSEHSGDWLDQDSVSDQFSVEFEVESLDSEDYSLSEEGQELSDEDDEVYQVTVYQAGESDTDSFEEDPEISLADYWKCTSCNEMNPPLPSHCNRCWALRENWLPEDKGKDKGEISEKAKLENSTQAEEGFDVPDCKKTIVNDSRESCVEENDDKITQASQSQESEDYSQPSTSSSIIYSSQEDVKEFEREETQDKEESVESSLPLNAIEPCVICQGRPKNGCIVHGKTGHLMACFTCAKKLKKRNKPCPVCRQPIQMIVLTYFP
MPTP inh: blocks calcium-induced mitochondrial swelling; isolated mouse mitochondria, Ca2+ swelling absorbance, 30 min; inhibition, % at 10 µM; 360,000 tested, 1.4% active; AID 602449;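 active = inhibition of 50% or more, scaled per plate between neutral and stimulator controls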
tim23-1 inh: tim23-1 yeast growth inhibition. S. cerevisiae tim23-1 growth, BacTiter-Glo luminescence, 24 h. inhibition, % at 20 µM. 330,000 tested, 1.3% active. AID 463212;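 active = growth inhibition of the mutant yeast at or above 50%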;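 note: temperature-sensitive mutant grown at 25 °C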
Mdm2-MdmX conf: human Mdm2/MdmX binding inhibition, confirmed; shares compounds with Mdm2-MdmX inh; 10,000 tested, 55% active; luminescent assay; inhibition, % at 8 µM; in the data active = inhibition above about 40%
FLuc counter: counter-screen for Mdm2/MdmX inhibitors: full-length luciferase | inhibition, % at 8 µM | SaOS-2 full-length luciferase counterscreen, luminescence | shares compounds with Mdm2-MdmX inh | 6,200 tested, 77% active;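 active = mean inhibition at 8 µM reaching about 37%, which flags the compound as non-specific, limit read from the data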;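 note: p53-null SaOS-2 cells with luciferase driven by a doxycycline-inducible promoter; compound on cells about two nights before reading with doxycycline added after day one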
A number is an active result; – = inactive; · = no result given; ! = not confirmed by another sample. Most compounds without a hit are left out; they make up all but 6.3% or so of the library.

SMILES	TIM10 inh	tim10-1 inh	Mdm2-MdmX inh	MPTP inh	tim23-1 inh	Mdm2-MdmX conf	others
NNC(=O)c1n[nH]c2c1CC(C1CCCCC1)CC2 (centres undefined)	–	–	–	–	–	·
CC(=O)SC1CC2=CC(=O)CCC2(C)C2CCC3(C)C(CCC34CCC(=O)O4)C12 (centres undefined)	–	–	51	–	–	48	FLuc counter=96
Clc1ccc(-c2nc3c4ccccc4ccn3c2Cc2ccsc2)cc1	·	·	·	–	·	·
O=C(O)Cn1c(CCS(=O)(=O)c2ccc(Br)cc2)nc2ccccc21	–	–	–	–	–	·
Cc1cccc(C)c1OCc1nnc(SCC(=O)Nc2cccc(C(=O)N3CCOCC3)c2)n1C	–	–	53	–	–	–
Fc1ccccc1-c1nnc2n1N=C(c1ccc(OC(F)F)c(OCC3CC3)c1)CS2	–	–	–	–	–	·
O=[N+]([O-])c1ccc(-c2ccc(/C=N/Nc3nc(N4CCCCC4)nc(N4CCCCC4)n3)o2)cc1	–	–	77	–	–	–	FLuc counter=75
COc1cccc2sc(N(CCN(C)C)C(=O)/C=C/c3cccs3)nc12	–	–	56.0	–	–	–
O=C(c1cccc(S(=O)(=O)N2CCc3ccccc32)c1)N1CCN(c2ccccn2)CC1	–	–	85	–	–	84	FLuc counter=39
CCCCn1nnnc1C(c1ccccc1)N1CCN(c2ncccc2C(F)(F)F)CC1 (centres undefined)	·	·	·	–	·	·
O=c1c2c(nc3nc(NCc4ccccc4Cl)[nH]n13)CCC2	–	–	67	·	–	–
CCc1ccccc1NC(=O)CSc1ccsc1[N+](=O)[O-]	–	–	–	–	–	·
CN(C)c1ccc(-c2cc(O)c3ncccc3c2)cc1	–	–	92	–	–	84	FLuc counter=50
CCc1ccccc1NC(=O)CN1CCN(C(=O)CNC(=O)c2ccc(-c3ccccc3)cc2)CC1	–	–	50	–	–	–
Cc1cc(C(=O)N/N=C/c2ccc(OCc3ccccc3)cc2)c(C)o1	–	–	–	–	–	·
Oc1ccc(Br)cc1-c1ccnn1-c1ccccc1	–	–	64	–	–	57	FLuc counter=50
Cc1ccc(S(=O)(=O)NC(=O)C2(C)CCN2C(=O)C2(c3ccc(Cl)cc3)CCC2)nc1 (centres undefined)	·	·	·	–	·	·
O=C(CCl)NC(Cc1ccccc1)C(=O)OCC(=O)c1ccc(-c2ccccc2)cc1 (centres undefined)	·	·	·	–	·	·
Cn1cc(/C=C(\C#N)C(=O)Nc2cccc([N+](=O)[O-])c2)c2ccccc21	–	–	66	–	–	–
O=C(CN1CCN(S(=O)(=O)c2ccc(Br)cc2)CC1)c1ccc(O)c(O)c1	–	–	–	–	–	·
COc1ccc(C(=O)COC(=O)C2COc3ccccc3O2)c(OC)c1 (centres undefined)	·	·	·	–	·	·
CC1(C)OC(=O)C2=C(C[C@@H](C3CCCCC3)O[C@@H]2c2ccc(F)cc2)O1	·	·	·	–	·	·
Cc1cc(=O)oc2cc(OCc3cc4c(cc3Cl)OCO4)ccc12	–	–	89	–	–	–
CCOC(=O)Cc1csc(NC(=O)c2ccc(C)cc2)n1	–	–	–	–	–	·
O=C(Nc1nc2ccccc2[nH]1)c1cccs1	–	–	–	–	–	·
SMILES	TIM10 inh	tim10-1 inh	Mdm2-MdmX inh	MPTP inh	tim23-1 inh	Mdm2-MdmX conf	others
CCC(=NCCc1c(C)[nH]c2ccc(C)cc12)C1=C(O)CC(c2ccccc2)CC1=O (centres undefined)	–	–	66.9	–	–	61.0	FLuc counter=70.3
O=S(=O)(CCSc1nc2ccccc2o1)c1nc2ccccc2s1	–	–	83	–	–	72	FLuc counter=–
O=C(c1cccc(N2CCCC2=O)c1)N1CCN(c2cccc(Cl)c2)CC1	–	–	57	–	–	68	FLuc counter=48
NC(=S)Nc1cc2ccccc2c2ccccc12	–	–	–	–	–	·
CCc1nnc(NC(=O)CSc2nc3cc(OC)ccc3cc2C)s1	–	–	–	–	–	·
O=C(Cc1ccc(Br)cc1)NC1CCCc2ccccc21 (centres undefined)	–	–	–	–	–	·
CCCCn1nnnc1C(c1ccccc1)N1CCN(C(=O)c2ccco2)CC1 (centres undefined)	·	·	·	–	·	·
O=[N+]([O-])c1cc(Cl)c(O)c2ncccc12	–	–	51	–	–	54	FLuc counter=56
Cc1cccc(C)c1NC(=O)C1(C)CN(S(C)(=O)=O)CC(=O)N1C1CC1 (centres undefined)	·	·	·	–	·	·
Cc1cc[n+](CC[n+]2ccc(C)cc2)cc1	–	–	–	–	–	·
COc1cc(-c2ccc3sc(-c4ccsc4)c(C#CCO)c3c2)cc(OC)c1OC	–	–	74	–	–	–	FLuc counter=69
CCOC(=O)/C(=C\c1cccnc1)C(=O)c1cc(C(C)=O)c(Nc2ccccc2)s1	–	–	97	–	–	99	FLuc counter=52
CC1CNCCN1S(=O)(=O)c1cccc2cnccc12 (centres undefined)	–	–	55!	–	–	–
O=C1NC[C@@H](Cc2cccc3ccccc23)N(CCc2cccc(F)c2)C1=O	·	·	·	–	·	·
O=C(O)C1CCN(C(=O)CCN2C(=O)S/C(=C\c3ccccc3)C2=O)CC1	–	–	–	–	–	·
Cc1nn(-c2ccccc2)nc1C(=O)Nc1cccc(C(=O)NC2CC2)c1	·	·	·	–	·	·
Cc1onc(-c2ccccc2Cl)c1C(=O)Nc1cccc2cccnc12	–	–	64.5	–	–	–
Cn1c(C(=O)NCCCN2CCN(c3ccccc3F)CC2)cc2c(=O)[nH]c3ccccc3c21	–	–	–	–	–	·
Cc1nc(SCC(=O)NCC2CCCO2)c2cc(-c3ccccc3)sc2n1 (centres undefined)	–	–	71	–	–	–
CCOC(=O)/C(=C\c1cccc(O)c1)c1nc2sc(C)c(C)c2c(=O)[nH]1	–	–	82	–	–	–	FLuc counter=–
CCOC(=O)/C=c1\s/c(=C\c2c(OC)ccc3ccccc23)c(=O)n1CC(=O)NCC1CCCO1 (centres undefined)	–	–	63	–	–	65	FLuc counter=77
Cc1cc2c(cc1C)-n1nnnc1C(N1CCCC1)C(=O)N2 (centres undefined)	·	·	·	–	·	·
COC(=O)Nc1nc2ccc(C(=O)c3cccs3)cc2[nH]1	–	–	53	–	–	57	FLuc counter=126
Cc1sc2ncnc(N3CCC(C(=O)Nc4ccc(Br)cc4Br)CC3)c2c1C	–	–	57	–	–	47	FLuc counter=87

Screening data as filed in PubChem BioAssay.
